These results are taken from PubChem BioAssay.

Assay [1] in a line: compounds altering circadian rhythm period length – cell-based, LOPAC library, luminescence reporter (AID 2774; call rule not given here;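 further: values are relative to mean of DMSO wells on each plate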). As to conditions: circadian reporter cells, at 7 µM, actives lie on both sides.
A short description of assay [2]: compounds altering viability of human ES cells (AID 493140; call rule not given here;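 further: cells exposed to compounds for four days before counting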). As to conditions: human embryonic stem cell survival screen; stronger effect = higher value.
For assay [3], the system named is Hepatitis C virus NS3 helicase. Description: blockers of NS3h binding to ssDNA – biochemical, fluorescence polarization, LOPAC1280 library, primary screen (AID 687035; in the data active means inhibition above about 37%). The following applies: Purified HCV NS3 helicase, Cy5-dT15 ssDNA binding fluorescence polarization; stronger effect = higher value; concentration not given here. On the technique in general: Fluorescence polarisation rises when a labelled molecule tumbles more slowly, as on binding a larger partner.

A short description of assay [4]: compounds altering Cy5-DNA-NS3h complex signal – biochemical, LOPAC1280, artefact control for HCV NS3 helicase inhibitor project (AID 687037; call rule not given here). The following applies: Cy5-DNA-NS3h complex fluorescence interference counterscreen.
Assay [5] can be described thus: viability loss in pontine glioma line – cell-based, JHH-DIPG-1, MIPE4.0, CellTiter-Glo, qHTS, dose response (AID 1347062; cut-off not given, nearly all actives have AC50 up to about 27 µM). The following applies: JHH-DIPG-1 viability, CellTiter-Glo ATP luminescence. (Cellular ATP, detected with luciferase, serves as a proxy for viable cell number.)
The nature of assay [6]: growth inhibition of DIPG cells – cell-based, MIPE4.0 library, CellTiter-Glo luminescence, qHTS (AID 1347066; cut-off not given, nearly all actives have AC50 up to about 30 µM;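 further: cells exposed to compound for 48 hours before readout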). As to conditions: SU-DIPG-VI viability, CellTiter-Glo ATP luminescence.
A short description of assay [7]: blockers of cellular phospholipid synthesis – cell-based, LOPAC library, screen 4, primary screen (AID 1347384; call rule not given here). As to conditions: animal cells, phospholipid biosynthesis inhibition screen; at 10 µM.
The test system of the next assay is F380Y/beta1. Description: BK channel mutant inhibitors and activators – cell-based, U2OS BacMam, thallium flux, beta subunits, selectivity assay, profiling panel (AID 1259406).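 Further: initial slope of Thallos dye fluorescence rise after thallium is added; log ratio against the mean of 0.3% DMSO vehicle wells on the same plate.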 As to conditions: U2OS BacMam BK variants, at 30 µM.
For a further assay, the system named is F380Y/beta4. The description is as above. As to conditions: U2OS BacMam BK variants, at 30 µM.
The subject of a further assay is R275C/beta4. The description is as above. The following applies: U2OS BacMam BK variants, at 30 µM.
For another assay, the system named is R275C/Slo1WT/beta2. The assay is described as above. As to conditions: U2OS BacMam BK variants, at 30 µM.
Assay [8] deals with Neuropilin-2 / VEGF-C interaction (human). Description: small molecules blocking Neuropilin-2/VEGF-C interaction – biochemical, microplate binding format, z-score (AID 743281; call rule not given here). As to conditions: microplate NRP2/VEGF-C binding assay; stronger effect = lower value.
A short description of assay [9]: blockers of polyQ-driven CASP3 activation – cell-based (AID 1583). The following applies: polyglutamine-induced caspase-3 activation, cell assay; stronger effect = higher value;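 tested at 10 µM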.
Assay [10] in a line: yeast 75Q aggregation reduction – 75Q-TubU reporter (AID 1593). As to conditions: Yeast 75Q polyglutamine aggregation reporter.
A short description of assay [11]: restoration of touch response, mutant HTT neurons – whole organism, C. elegans mechanosensory neurons, N-terminal huntingtin (AID 1599). The following applies: C. elegans polyQ-huntingtin mechanosensory neurons, stronger effect = higher value.
A short description of assay [12]: blockers of cytochrome c efflux from mitochondria – biochemical, purified mitochondria (AID 1603).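 Further: mouse liver mitochondria challenged with calcium chloride; signal normalized to the plate average as 100%.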 The following applies: stronger effect = lower value.
Assay [13] in a line: polyglutamine aggregate formation blockers (AID 1604). As to conditions: polyglutamine-induced protein aggregation inhibition assay; stronger effect = higher value; tested at 2.5 µM.
Assay [14] can be described thus: glutamate transport activators, MN-1 cells, MN-1 cell line (AID 1612).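 Further: tested at 1 µM final; 0% = mean of DMSO vehicle wells on each plate; positive means more glutamate uptake than control and negative means less.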 The following applies: MN-1 motor neuron cells, stronger effect = higher value.
A short description of assay [15]: 75Q-TubH aggregate inhibition, S. cerevisiae, yeast (AID 1616). As to conditions: S. cerevisiae 75Q-TubH polyglutamine aggregation suppression; stronger effect = higher value.
The nature of assay [16]: compounds altering HSF1 focus formation in cells – imaging, Selleck Cancer Library (AID 1347162; in the data active means plate-normalised HSF1 focus index below about 0.46). The following applies: human cells, HSF1 nuclear foci imaging, at 10 µM; SSMD: measured here: HSF1 foci SSMD mean; cell count: measured here: cell number; plate-normalised HSF1 focus index: stronger effect = lower value.

Where “and” joins values, the source holds several entries; their conditions need not be identical. Equal entries are not always repeated. Results filed as inconclusive are left out. For some assays here: Entries with a potency or affinity are not part of this list. Calls of active or inactive are those of the source.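 How the source made its calls, unless noted: active means thallium flux through the channel raised or lowered by more than 3 SD from vehicle-only wells, actives on both sides; inactive means the rest.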

On to `CC1=C(/C=C/C(C)=C/C=C/C(C)=C\C(=O)O)C(C)(C)CCC1`, for which, in [1], the period change was 0.45 h (inactive). The survival in assay [2] was 10.8 (inactive) and 52.6 (inactive). Also, the inhibition in assay [3] was 1% (inactive). Also, the fluorescence ratio (interference) in [4] is 0.9 (inactive). Further, the molecule was called inactive in [5], in [6] and in assay [7]. Moreover, the log fold change Tl+ flux is -0.0325 (inactive) in the assay on F380Y/beta1, -0.0711 (inactive) in the assay on F380Y/beta4, 0.00975 (inactive) in the assay with R275C/beta4 and 0.0252 (inactive) with R275C/Slo1WT/beta2.

With `CS(=O)(=O)c1ccc(C2=C(c3ccccc3)C(=O)OC2)cc1`, the z-score in assay [8] was -0.0129 (inactive). The outcome in assay [5] and in assay [6] was inactive. Also, the log fold change Tl+ flux is 0.00163 (inactive) with F380Y/beta1, -0.000569 (inactive) in the assay with F380Y/beta4, 0.00682 (inactive) in the assay on R275C/beta4 and 0.00403 (inactive) with R275C/Slo1WT/beta2.

For `Cc1cccc(C)c1NC(=O)C1CCCCN1C` (centres undefined), the z-score in assay [8] was -0.136 (inactive). For the same molecule, the log fold change Tl+ flux with F380Y/beta1 was 0.0319 (inactive); in the assay with F380Y/beta4 it was 0.00629 (inactive); in the assay with R275C/beta4 it was -0.0225 (inactive); with R275C/Slo1WT/beta2, -0.0173 (inactive).

With `O=[N+]([O-])c1cccc2cn[nH]c12`, the period change in assay [1] was -0.295 h (inactive). Also, in [3], the inhibition was -1% (inactive). Further, in [4], the fluorescence ratio (interference) was 1 (inactive). In [8], the z-score is -0.0317 (inactive). The result in [7] was inactive. The log fold change Tl+ flux in the assay on F380Y/beta1 is 0.0616 (inactive); with F380Y/beta4, 0.0331 (inactive); with R275C/beta4 it was 0.0112 (inactive); in the assay on R275C/Slo1WT/beta2, -0.00893 (inactive).

For the molecule `COc1ccc(-c2cc(=O)c3c(OC)c(OC)c(OC)c(OC)c3o2)cc1OC`, the z-score in assay [8] was 0.248 (inactive). In addition, the log fold change Tl+ flux in the assay with F380Y/beta1 was 0.0362 (inactive); in the assay on F380Y/beta4 it was -0.0316 (inactive); in the assay on R275C/beta4, -0.242 (active); in the assay on R275C/Slo1WT/beta2, -0.0213 (inactive).

`C[C@H]1COc2c(N3CCN(C)CC3)c(F)cc3c(=O)c(C(=O)O)cn1c23`: in assay [8], the z-score was -0.188 (inactive). In addition, the molecule was classed as inactive in [5] and in assay [6]. For the same molecule, the log fold change Tl+ flux in the assay with F380Y/beta1 was 0.0152 (inactive); with F380Y/beta4, -0.0339 (inactive); in the assay with R275C/beta4, -0.0147 (inactive); with R275C/Slo1WT/beta2, 0.0224 (inactive).

Turning to `CC(C)NCC(O)COc1cccc2ccccc12` (centres undefined), the inhibition in assay [9] is -12.7%; in [3], -4% (inactive). This molecule displayed a score in assay [10] of 1.12. Further, the rescue above control in assay [11] was -3.83. Also, the cytochrome c release ratio in assay [12] was 1.04. Also, the inhibition of aggregation in assay [13] came out at 62.1%. Moreover, in assay [14], the glutamate uptake change worked out at 4.46%. The same molecule gave an aggregation suppression score in [15] of 0.965. Further, in assay [1], the period change was -0.115 h (inactive). Also, the survival in [2] is 5.92 (inactive) and 9.92 (inactive) and 3.58 (inactive). In addition, in assay [4], the fluorescence ratio (interference) was 1 (inactive). For the same molecule, the molecule was called inactive in assay [7]. Moreover, the log fold change Tl+ flux with F380Y/beta1 is -0.00888 (inactive); with F380Y/beta4, 0.0503 (inactive); in the assay on R275C/beta4 it was 0.00549 (inactive); in the assay with R275C/Slo1WT/beta2 it was -0.0153 (inactive).

Turning to `Cc1occc(=O)c1O`, the z-score in [8] is -0.38 (inactive). Besides, the log fold change Tl+ flux was 0.0152 (inactive) in the assay on F380Y/beta1, 0.0304 (inactive) in the assay on F380Y/beta4, -0.00174 (inactive) in the assay with R275C/beta4 and 0.0112 (inactive) in the assay with R275C/Slo1WT/beta2.

As to `CN(C)CCC(c1ccc(Cl)cc1)c1ccccn1` (centres undefined), the inhibition in assay [9] was -45.4%; in [3], -6% (inactive). The score in assay [10] was 1.36. In assay [11], the rescue above control was found to be 7.64. In assay [12], the cytochrome c release ratio worked out at 0.61. For the same molecule, the inhibition of aggregation in assay [13] is -12.5%. In addition, the glutamate uptake change in assay [14] was -7.91%. The same molecule displayed an aggregation suppression score in assay [15] of 1.27. In addition, in [1], the period change is -0.5 h (inactive). The survival in assay [2] was 24.1 (inactive). Further, the fluorescence ratio (interference) in assay [4] is 0.9 (inactive). The z-score in [8] was 0.208 (inactive). Also, the call in [7] was inactive. In addition, the log fold change Tl+ flux in the assay on F380Y/beta1 is -0.0189 (inactive); in the assay on F380Y/beta4, 0.0511 (inactive); with R275C/beta4 it was 0.0326 (inactive); in the assay with R275C/Slo1WT/beta2, 0.0403 (inactive).

For the molecule `C[C@]12CC[C@@H]3c4ccc(O)cc4CC[C@H]3[C@@H]1CC[C@@H]2O`, in assay [1], the period change is 0.19 h (inactive). Besides, the survival in [2] was 11.2 (inactive). Further, the inhibition in [3] was -3% (inactive). Further, the fluorescence ratio (interference) in assay [4] is 1 (inactive). Besides, the molecule was called inactive in assay [6]. In assay [16], the SSMD was 2.53, the cell count stood at 7010 and the plate-normalised HSF1 focus index was 1.15 (inactive). For the same molecule, the molecule was called inactive in assay [7].

In the case of `COc1ccc(-c2oc3c(CC=C(C)C)c(O[C@@H]4O[C@H](CO)[C@@H](O)[C@H](O)[C@H]4O)cc(O)c3c(=O)c2O[C@@H]2O[C@@H](C)[C@H](O)[C@@H](O)[C@H]2O)cc1`, the z-score in [8] was 0.976 (inactive). Moreover, the log fold change Tl+ flux is 0.00909 (inactive) with F380Y/beta1, -0.0291 (inactive) in the assay with F380Y/beta4, -0.0348 (inactive) in the assay on R275C/beta4 and 0.0155 (inactive) in the assay on R275C/Slo1WT/beta2.

Take `CC(=O)OCC(=O)[C@@]1(O)CC[C@H]2[C@@H]3CCC4=CC(=O)CC[C@]4(C)[C@H]3[C@@H](O)C[C@@]21C`: the log fold change Tl+ flux was -0.0206 (inactive) in the assay on F380Y/beta1, 0.0297 (inactive) with F380Y/beta4, -0.0187 (inactive) in the assay on R275C/beta4 and -0.0133 (inactive) with R275C/Slo1WT/beta2.

Regarding `CC1(C)SC2C(NC(=O)COc3ccccc3)C(=O)N2C1C(=O)O` (centres undefined), the log fold change Tl+ flux in the assay with F380Y/beta1 was 0.027 (inactive); in the assay on F380Y/beta4, -0.00549 (inactive); with R275C/beta4, 0.0174 (inactive); with R275C/Slo1WT/beta2 it was 0.0607 (inactive).

Regarding `CNCCC=C1c2ccccc2CCc2ccccc21`, the inhibition in assay [9] is 16.9%; in assay [3], -5% (inactive). Moreover, in [10], the score was determined as 1.22. For the same molecule, in [12], the cytochrome c release ratio is 0.98. The inhibition of aggregation in assay [13] amounted to 72.7%. In addition, the glutamate uptake change in assay [14] was 13.8%. In assay [15], this molecule gave an aggregation suppression score of 1.32. For the same molecule, the period change in [1] was 0.025 h (inactive). For the same molecule, the survival in assay [2] is 3.42 (inactive). The fluorescence ratio (interference) in [4] was 1 (inactive). Besides, in assay [7], the molecule was called inactive. Besides, the log fold change Tl+ flux is 0.0784 (inactive) in the assay with F380Y/beta1, 0.255 (active) in the assay with F380Y/beta4, 0.121 (inactive) in the assay on R275C/beta4 and -0.0571 (inactive) in the assay with R275C/Slo1WT/beta2.

Usually inhibition stands for the relative decrease from the control value, in per cent.
